Source: PubChem BioAssay (Tox21)
Inconclusive results are not listed. Activity calls are given as the source filed them. Unless noted, calls come from the whole dose curve.

How the values were obtained:
[1] = Nuclear factor erythroid 2-related factor 2/antioxidant responsive element (Nrf2/ARE) small molecule agonists: qHTS cell viability counter screen in human keratinocytes (AID 1919968; active = well fitted curve in the direction sought with a large enough effect in the repeat runs; an effect the other way counts as inactive or inconclusive; note: nearly all actives have a fitted effect of over 55% in size)
Method in brief: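 Viability counter-screen: KeratinoSens reporter cells, DMSO-delivered compounds, 23 h at 37 C, CellTiter-Fluor fluorescence.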

[2] = Nuclear factor erythroid 2-related factor 2/antioxidant responsive element (Nrf2/ARE) small molecule agonists: luciferase reporter gene qHTS assay in human keratinocytes (AID 1919969); note: nearly all actives have a fitted effect of over 35% in size
[3] = molecular target: Gonadotropin-releasing hormone receptor (Homo sapiens) (UniProt P30968); assay: Human gonadotropin-releasing hormone receptor (GnRHR) small molecule agonists, calcium flux assay in GnRHR-HEK293 cells (AID 1920063); note: nearly all actives have a fitted effect of over 35% in size
Chain of Gonadotropin-releasing hormone receptor (Homo sapiens) (P30968 whole entry, looked up): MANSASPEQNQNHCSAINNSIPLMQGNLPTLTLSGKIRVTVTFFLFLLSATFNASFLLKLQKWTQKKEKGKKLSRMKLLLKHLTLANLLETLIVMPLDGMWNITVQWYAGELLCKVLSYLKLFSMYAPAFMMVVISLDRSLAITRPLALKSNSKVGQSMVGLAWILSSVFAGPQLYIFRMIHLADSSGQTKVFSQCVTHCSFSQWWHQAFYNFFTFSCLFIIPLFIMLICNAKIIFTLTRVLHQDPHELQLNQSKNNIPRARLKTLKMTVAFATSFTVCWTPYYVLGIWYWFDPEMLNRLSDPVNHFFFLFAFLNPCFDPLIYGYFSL
Method in brief: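 Tox21-format agonist screen using human GnRHR-expressing HEK293 cells and a fluorescent calcium dye; kinetic 3-min fluorescence reading after compound addition, 15-point concentration series run in triplicate.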

[4] = molecular target: KiSS-1 receptor (Homo sapiens) (UniProt Q969F8); assay: Human kisspeptin (KISS1R) small molecule agonists, calcium flux assay in KISS1R-HEK293 cells (AID 1920064; active = well fitted curve in the direction sought with a large enough effect in the repeat runs; an effect the other way counts as inactive or inconclusive)
Chain of KiSS-1 receptor (Homo sapiens) (Q969F8 whole entry, looked up): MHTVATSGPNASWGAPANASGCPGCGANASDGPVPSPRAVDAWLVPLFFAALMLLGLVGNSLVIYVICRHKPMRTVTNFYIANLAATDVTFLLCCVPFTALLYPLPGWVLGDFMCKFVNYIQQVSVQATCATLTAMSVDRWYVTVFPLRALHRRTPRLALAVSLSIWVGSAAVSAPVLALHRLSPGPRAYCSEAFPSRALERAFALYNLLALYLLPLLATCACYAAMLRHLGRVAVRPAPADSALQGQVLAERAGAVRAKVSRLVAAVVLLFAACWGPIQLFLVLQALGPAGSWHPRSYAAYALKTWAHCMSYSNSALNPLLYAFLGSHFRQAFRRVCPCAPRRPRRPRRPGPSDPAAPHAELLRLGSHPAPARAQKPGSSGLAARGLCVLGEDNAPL
Method in brief: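 Intracellular calcium mobilization in KISS1R-HEK293 cells was recorded by fluorescence (Ex/Em 480/540) for 3 min following compound addition to cells pre-loaded 1 h with calcium dye.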

[5] = G protein-coupled receptor (GPCR) small molecule agonists, calcium flux assay: HEK293 wild type cell line counter screen (AID 1920065)
Method in brief: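 In this agonist-mode screen, ATP is the positive control and DMSO the vehicle. Cells grow 18 h before a 1 h dye incubation at 37 C; signal is taken at Ex/Em 480/540 over 3 min.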

[6] = p53 small molecule agonists, cell-based qHTS assay with human liver microsomes (AID 1963577);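 note: p53 response element beta-lactamase reporter cells with liver microsomes plus NADPH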
Method in brief: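 Reporter activation was measured by LiveBLAzer fluorescence intensity in p53RE-bla cells, which had been exposed to compounds for 16 h at 37 C alongside 0.5 mg/mL human liver microsomes and 0.5 mg/mL NADPH (final concentrations).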

[7] = p53 small molecule agonists, cell-based qHTS assay with rat liver microsomes (AID 1963578)
Method in brief: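 Compound in DMSO added to p53RE-bla cells 5 h post-plating; rat microsomes/NADPH 0.5 mg/mL final; 16 h, 37 C; LiveBLAzer 2 h RT.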

[8] = p53 small molecule agonists, cell-based qHTS assay with human liver microsomes: qHTS cell viability counter screen (AID 1963579); note: nearly all actives have a fitted effect of over 45% in size
Method in brief: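 HLM-supplemented (0.5 mg/mL final) and NADPH-supplemented (0.5 mg/mL final) p53RE-bla cultures, 4,000 cells per well, were dosed with compounds in DMSO for 16 h at 37 C; luminescent ATP detection (CellTiter-Glo, 30 min, room temperature) quantified surviving cells.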

[9] = p53 small molecule agonists, cell-based qHTS assay with rat liver microsomes: qHTS cell viability counter screen (AID 1963580); note: nearly all actives have a fitted effect of over 45% in size
Method in brief: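 In HCT-116 cells carrying a p53 response element-bla reporter, compounds were metabolically activated in situ by rat liver microsomes with NADPH over 16 h. Cell ATP content then served as the cytotoxicity measure.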

[10] = p53 small molecule agonists, cell-based qHTS assay: qHTS cell viability counter screen (AID 1963581); note: nearly all actives have a fitted effect of over 45% in size
Method in brief: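 Compounds are pinned onto HCT-116 p53RE-bla cells and left 16 h at 37 C. Following the reporter FRET read, ATP is quantified by CellTiter-Glo luminescence after 30 min at room temperature.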

[11] = p53 small molecule agonists, cell-based qHTS assay (AID 1963582; active = well fitted activation curve with a large enough effect in the signal ratio in the repeat runs, not every such curve was filed as active; the % refers to the signal ratio)
Method in brief: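 Agonist activity was scored from beta-lactamase FRET fluorescence in p53RE-bla cells treated 16 h at 37 C with compounds in DMSO, substrate incubation being 2 h at room temperature.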

[12] = molecular target: 5-hydroxytryptamine receptor 2A (Homo sapiens) (UniProt P28223); assay: 5-hydroxytryptamine receptor 2A (HTR2A) small molecule antagonists, cell-based qHTS assay (AID 1963586); note: nearly all actives have a fitted effect of over 45% in size
Chain of 5-hydroxytryptamine receptor 2A (Homo sapiens) (P28223 whole entry, looked up): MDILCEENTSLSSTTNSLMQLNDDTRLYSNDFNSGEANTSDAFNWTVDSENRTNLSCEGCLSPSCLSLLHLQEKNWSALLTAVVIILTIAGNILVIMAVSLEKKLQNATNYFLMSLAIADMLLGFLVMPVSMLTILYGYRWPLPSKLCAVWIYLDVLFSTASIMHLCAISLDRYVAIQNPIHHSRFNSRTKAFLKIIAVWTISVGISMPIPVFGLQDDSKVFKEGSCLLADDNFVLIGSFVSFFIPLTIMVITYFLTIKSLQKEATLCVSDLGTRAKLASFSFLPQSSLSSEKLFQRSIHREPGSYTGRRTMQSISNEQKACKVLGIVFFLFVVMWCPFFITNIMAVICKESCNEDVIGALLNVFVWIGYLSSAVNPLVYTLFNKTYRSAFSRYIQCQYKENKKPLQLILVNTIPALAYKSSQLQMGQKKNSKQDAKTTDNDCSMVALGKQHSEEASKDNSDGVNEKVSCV
Method in brief: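 Antagonist-mode intracellular calcium assay: DOI (4 nM) added after 5 min compound pre-incubation at room temperature to dye-loaded HTR2A-CHO cells. Fluorescence followed for 3 min, sampled every second.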

[13] = molecular target: 5-hydroxytryptamine receptor 2A (Homo sapiens) (UniProt P28223); assay: 5-hydroxytryptamine receptor 2A (HTR2A) small molecule agonists, cell-based qHTS assay (AID 1963587); note: nearly all actives have a fitted effect of over 30% in size
Method in brief: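 HTR2A-CHO cells, plated 18 h at 37 C/5% CO2, dye-loaded 1 h at 37 C; compounds in DMSO added by pin tool (agonist mode). Intracellular calcium flux read as kinetic fluorescence on FDSS over 2 min at 1 s intervals.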

[14] = molecular target: Muscarinic acetylcholine receptor M1 (Homo sapiens) (UniProt P11229); assay: Cholinergic receptor muscarinic 1 (CHRM1) small molecule antagonists, cell-based qHTS assay (AID 1963588); note: nearly all actives have a fitted effect of over 40% in size
Chain of Muscarinic acetylcholine receptor M1 (Homo sapiens) (P11229 whole entry, looked up): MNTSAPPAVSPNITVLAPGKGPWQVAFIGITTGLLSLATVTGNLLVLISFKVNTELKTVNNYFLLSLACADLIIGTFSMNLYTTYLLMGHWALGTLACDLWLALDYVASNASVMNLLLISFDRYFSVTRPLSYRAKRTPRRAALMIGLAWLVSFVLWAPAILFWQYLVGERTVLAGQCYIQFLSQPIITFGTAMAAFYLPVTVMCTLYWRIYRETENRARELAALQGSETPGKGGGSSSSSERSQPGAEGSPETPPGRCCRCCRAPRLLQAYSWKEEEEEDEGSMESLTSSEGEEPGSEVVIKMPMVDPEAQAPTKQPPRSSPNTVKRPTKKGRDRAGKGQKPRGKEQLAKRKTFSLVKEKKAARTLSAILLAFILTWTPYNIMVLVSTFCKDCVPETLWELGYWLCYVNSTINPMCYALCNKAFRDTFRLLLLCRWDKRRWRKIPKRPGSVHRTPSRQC
Method in brief: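 CHRM1-CHO calcium-flux assay, antagonist mode. Cells were seeded 18 h, dye-loaded 1 h at 37 C and given compound for 5 min at RT, then acetylcholine was added at 50nM. FDSS fluorescence was read 3 min; 15 concentrations, three runs.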

[15] = molecular target: Muscarinic acetylcholine receptor M1 (Homo sapiens) (UniProt P11229); assay: Cholinergic receptor muscarinic 1 (CHRM1) small molecule agonists, cell-based qHTS assay (AID 1963589); note: nearly all actives have a fitted effect of over 35% in size
Method in brief: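 Stable CHRM1-CHO cells (human receptor) were incubated 18 h, dye-loaded for 1 h at 37 C and exposed to test compounds for agonist activity, with calcium-dependent fluorescence followed kinetically.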

[16] = cAMP Responsive Elements (CRE) small molecule agonists, cell-based qHTS assay (AID 1963590)
Method in brief: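 FRET-based beta-lactamase readout (LiveBLAzer B/G, 2 h RT) quantified CRE activation in HEK 293T CRE-bla cells after 3 h treatment with DMSO-dissolved compounds.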

[17] = cAMP Responsive Elements (CRE) small molecule antagonists, cell-based qHTS assay (AID 1963591; active = well fitted inhibition curve with a large enough effect in the signal ratio in the repeat runs, not every such curve was filed as active; the % refers to the signal ratio)
Method in brief: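 qHTS in CRE-bla HEK 293T cells: compound in DMSO, then 0.25 uM NKH477 (final), 3 h at 37 °C/5% CO2; beta-lactamase FRET read-out after 2 h substrate incubation.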

[18] = molecular target: Beta-2 adrenergic receptor (Homo sapiens) (UniProt P07550); assay: Adrenergic beta2 receptor (ADRB2) small molecule antagonists, cell-based qHTS assay (AID 1963592); note: series mostly up to about 92 µM; nearly all actives have a fitted effect of over 50% in size
Chain of Beta-2 adrenergic receptor (Homo sapiens) (P07550 whole entry, looked up): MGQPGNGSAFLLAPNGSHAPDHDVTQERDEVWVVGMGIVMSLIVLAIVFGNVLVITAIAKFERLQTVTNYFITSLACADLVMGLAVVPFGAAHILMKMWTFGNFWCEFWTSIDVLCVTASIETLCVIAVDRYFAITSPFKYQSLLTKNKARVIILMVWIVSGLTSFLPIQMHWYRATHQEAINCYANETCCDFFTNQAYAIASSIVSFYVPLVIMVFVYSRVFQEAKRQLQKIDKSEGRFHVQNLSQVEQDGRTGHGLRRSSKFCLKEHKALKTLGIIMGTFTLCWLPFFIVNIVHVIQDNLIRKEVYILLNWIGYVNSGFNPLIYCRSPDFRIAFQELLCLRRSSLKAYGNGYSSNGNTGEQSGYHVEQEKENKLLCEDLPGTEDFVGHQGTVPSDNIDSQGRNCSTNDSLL
Method in brief: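 Cells (CHO, stable ADRB2 overexpression) incubated 18-20hr at 37C; compounds added from DMSO; agonist mix (1nM isoproterenol, 100uM IBMX, 25uM Ro-20-1724) added; 0.5hr RT; d2-cAMP and anti-cAMP-cryptate added; 1hr RT; 665/615 nm read.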

[19] = molecular target: D(2) dopamine receptor (Homo sapiens) (UniProt P14416); assay: Dopamine D2 receptor (DRD2) small molecule agonists, cell-based qHTS assay (AID 1963594); note: nearly all actives have a fitted effect of over 35% in size
Chain of D(2) dopamine receptor (Homo sapiens) (P14416 whole entry, looked up): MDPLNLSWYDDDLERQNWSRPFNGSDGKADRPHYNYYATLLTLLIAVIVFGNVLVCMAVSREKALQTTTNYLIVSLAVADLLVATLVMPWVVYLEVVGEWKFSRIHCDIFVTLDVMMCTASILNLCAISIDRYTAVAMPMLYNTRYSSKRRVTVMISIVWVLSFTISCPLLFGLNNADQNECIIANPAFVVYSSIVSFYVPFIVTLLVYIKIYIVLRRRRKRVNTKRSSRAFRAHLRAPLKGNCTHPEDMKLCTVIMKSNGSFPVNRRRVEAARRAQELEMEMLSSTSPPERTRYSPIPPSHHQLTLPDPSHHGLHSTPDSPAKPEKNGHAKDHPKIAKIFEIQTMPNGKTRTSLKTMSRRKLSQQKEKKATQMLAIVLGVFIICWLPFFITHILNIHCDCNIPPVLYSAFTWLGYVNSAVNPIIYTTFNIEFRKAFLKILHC
Method in brief: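 HEK293 cells stably expressing DRD2 were cultured 24 h at 37 C, then given Ro20-1724 (0.1 mM final) and compounds for 10 min at room temperature. NKH477 (200nM) was then added for 30 min. cAMP was read by HTRF.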

[20] = molecular target: D(2) dopamine receptor (Homo sapiens) (UniProt P14416); assay: Dopamine D2 receptor (DRD2) small molecule antagonists, cell-based qHTS assay (AID 1963595; active = well fitted inhibition curve with a large enough effect in the signal ratio in the repeat runs, with a control signal flat; the % refers to the signal ratio)
Method in brief: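 Human DRD2 antagonist qHTS measuring cAMP by HTRF. The cells are exposed to compound for 10 min, then to NKH477 (200 nM) and quinpirole (12 nM) for 30 min at RT, with Ro20-1724 (0.1 mM) present throughout.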
% is set by controls: 0 for no effect and ±100 for the full control effect.

Cc1cccc2nccnc12
inactive: Potency [1] | Potency [2] | Potency [3] | outcome [4] | outcome [5] | Potency [6] | Potency [7] | Potency [8] | Potency [9] | Potency [10] | Potency [11] | Potency [12] | Potency [13] | Potency [14] | Potency [15] | Potency [16] | Potency [17] | Potency [18] | Potency [19] | Potency [20]

O=C(O)C(O)[C@H](O)[C@@H](O)[C@H](O)[C@H](O)CO (stereo partly drawn)
inactive: Potency [1] | Potency [2] | Potency [3] | outcome [4] | outcome [5] | Potency [6] | Potency [7] | Potency [8] | Potency [9] | Potency [10] | Potency [11] | Potency [12] | Potency [13] | Potency [14] | Potency [15] | Potency [16] | Potency [17] | Potency [18] | Potency [19]

NC(=O)CC[C@@H](N)C(=O)O
inactive: Potency [1] | Potency [2] | Potency [3] | outcome [4] | outcome [5] | Potency [6] | Potency [7] | Potency [8] | Potency [9] | Potency [10] | Potency [11] | Potency [12] | Potency [13] | Potency [14] | Potency [15] | Potency [16] | Potency [17] | Potency [18] | Potency [19] | Potency [20]

COc1cc(C(C)C)ccc1C
inactive: activity change, negative = cytotoxicity [1] 2.71% [at 19 µM] | activity, positive = activation [2] 17.4% [at 19 µM] | activity change [3] 0.369% [at 11.8 µM, stronger effect = higher value] | activation [4] 3.09% [at 15.8 µM] | activation [5] -0.338% [at 11.8 µM] | activation [6] -9.12% [at 13.5 µM] | activation [7] 0.156% [at 13.6 µM] | activity change, negative = cytotoxicity [8] -0.449% [at 13.5 µM] | activity change, negative = cytotoxicity [9] 0.485% [at 13.5 µM] | activity change, negative = cytotoxicity [10] -2.99% [at 13.5 µM] | activation [11] -3.2% [at 13.5 µM] | activity, negative = inhibition [12] -13.4% [at 12.7 µM] | activation [13] 0.168% [at 15.9 µM] | activity, negative = inhibition [14] 8.74% [at 12.6 µM] | activation [15] -0.0401% [at 15.8 µM] | activation [16] -1.07% [at 19 µM] | activity change, negative = inhibition [17] -0.604% [at 18.9 µM] | activity change, negative = inhibition [18] -2.77% [at 19 µM] | activation [19] -1.89% [at 19 µM] | activity change, negative = inhibition [20] 15.4% [at 18.9 µM]

CCCCC/C=C\CCC=O
inactive: Potency [1] | Potency [2] | Potency [3] | outcome [4] | outcome [5] | Potency [6] | Potency [7] | Potency [8] | Potency [9] | Potency [10] | Potency [11] | Potency [12] | Potency [13] | Potency [14] | Potency [15] | Potency [16] | Potency [17] | Potency [18] | Potency [19] | Potency [20]

Cc1cc(-n2nc3ccc(Cl)cc3n2)c(O)c(C(C)(C)C)c1
inactive: Potency [1] | Potency [2] | Potency [3] | outcome [4] | outcome [5] | Potency [6] | Potency [7] | Potency [8] | Potency [9] | Potency [10] | Potency [11] | Potency [12] | Potency [13] | Potency [14] | Potency [15] | Potency [16] | Potency [17] | Potency [18] | Potency [19]
